# Experimental data as given in paper PMC7862700, “An all-to-all approach to the identification of sequence-specific readers for epigenetic DNA modifications on cytosine”.
# Columns and labels:
# Assay in all cases: DAPPL (digital affinity profiling via proximity ligation, sequencing); 10 mM Tris-HCl pH 7.5, 50 mM NaCl, 1 mM DTT, 4% glycerol, room temperature, 30 min; GST-TFs on glutathione beads, 16-mer random dsDNA library, 0.1% formaldehyde crosslink after washing; high values mean tight binding
# FLI1 = target: T1, FLI1 (Homo sapiens, UniProt Q01543 1-452); details: protein: recombinant; tags: N-terminal GST; dsDNA, one strand shown
# T1 sequence: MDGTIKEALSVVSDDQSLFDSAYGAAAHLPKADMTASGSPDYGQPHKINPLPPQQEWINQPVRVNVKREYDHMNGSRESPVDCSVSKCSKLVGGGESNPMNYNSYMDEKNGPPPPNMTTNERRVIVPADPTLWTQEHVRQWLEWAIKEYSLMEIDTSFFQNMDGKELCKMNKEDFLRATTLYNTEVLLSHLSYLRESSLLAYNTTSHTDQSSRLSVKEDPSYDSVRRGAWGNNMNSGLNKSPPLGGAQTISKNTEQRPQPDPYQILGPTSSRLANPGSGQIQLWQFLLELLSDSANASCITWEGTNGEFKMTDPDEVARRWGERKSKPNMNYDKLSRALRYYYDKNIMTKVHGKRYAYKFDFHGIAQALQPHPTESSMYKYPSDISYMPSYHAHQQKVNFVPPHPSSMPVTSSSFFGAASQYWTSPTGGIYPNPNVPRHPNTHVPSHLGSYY
# Summary of the method: (§1)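 After expression in yeast as GST fusions, human transcription factors were bound to glutathione beads, DNA-barcoded and mixed with a tag-only sample. The pools were incubated with 200 nmole of a 16-mer random double-stranded DNA library in Tris/NaCl/DTT/glycerol buffer (30 min, room temperature), washed and crosslinked with 0.1% formaldehyde. Proximity ligation with BsaI/T4 ligase ran for 1 h at 37 °C, before PCR amplification and sequencing on an Illumina NextSeq500. Binding signal is a hexamer's read frequency for a factor divided by its frequency for the tag-only sample.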
# ELK1 = target: T2, ELK1 (Homo sapiens, UniProt P19419 1-428); details: protein: recombinant; tags: N-terminal GST; dsDNA, one strand shown
# T2 sequence: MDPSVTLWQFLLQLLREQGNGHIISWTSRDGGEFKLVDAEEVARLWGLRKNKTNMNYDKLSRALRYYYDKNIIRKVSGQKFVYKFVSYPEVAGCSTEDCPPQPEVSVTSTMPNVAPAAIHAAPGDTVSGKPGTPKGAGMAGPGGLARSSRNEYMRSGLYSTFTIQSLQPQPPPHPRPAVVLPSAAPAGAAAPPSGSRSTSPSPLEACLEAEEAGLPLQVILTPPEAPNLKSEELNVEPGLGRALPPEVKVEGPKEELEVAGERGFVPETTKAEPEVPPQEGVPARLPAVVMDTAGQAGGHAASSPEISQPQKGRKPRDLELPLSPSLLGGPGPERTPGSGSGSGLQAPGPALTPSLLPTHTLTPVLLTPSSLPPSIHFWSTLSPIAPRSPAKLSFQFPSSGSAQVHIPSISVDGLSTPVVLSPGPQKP
# Summary of the method: as §1
# GABPA = target: T3, GABPA (Homo sapiens, UniProt Q06546 1-454); details: protein: recombinant; tags: N-terminal GST; dsDNA, one strand shown
# T3 sequence: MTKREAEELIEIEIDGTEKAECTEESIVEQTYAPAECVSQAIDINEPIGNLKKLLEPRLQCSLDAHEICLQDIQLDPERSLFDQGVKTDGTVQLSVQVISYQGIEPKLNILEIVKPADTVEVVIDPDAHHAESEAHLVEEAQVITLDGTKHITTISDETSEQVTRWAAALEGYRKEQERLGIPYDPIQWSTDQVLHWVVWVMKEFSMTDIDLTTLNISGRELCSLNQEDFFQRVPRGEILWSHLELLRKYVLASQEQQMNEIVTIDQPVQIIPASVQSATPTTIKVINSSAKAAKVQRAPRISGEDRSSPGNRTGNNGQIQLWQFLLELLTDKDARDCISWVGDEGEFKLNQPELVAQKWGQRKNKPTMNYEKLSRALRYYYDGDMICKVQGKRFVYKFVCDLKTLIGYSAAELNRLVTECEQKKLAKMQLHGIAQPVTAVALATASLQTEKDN
# Summary of the method: as §1
# ERG = target: T4, ERG (Homo sapiens, UniProt P11308 1-479); details: protein: recombinant; tags: N-terminal GST; dsDNA, one strand shown
# T4 sequence: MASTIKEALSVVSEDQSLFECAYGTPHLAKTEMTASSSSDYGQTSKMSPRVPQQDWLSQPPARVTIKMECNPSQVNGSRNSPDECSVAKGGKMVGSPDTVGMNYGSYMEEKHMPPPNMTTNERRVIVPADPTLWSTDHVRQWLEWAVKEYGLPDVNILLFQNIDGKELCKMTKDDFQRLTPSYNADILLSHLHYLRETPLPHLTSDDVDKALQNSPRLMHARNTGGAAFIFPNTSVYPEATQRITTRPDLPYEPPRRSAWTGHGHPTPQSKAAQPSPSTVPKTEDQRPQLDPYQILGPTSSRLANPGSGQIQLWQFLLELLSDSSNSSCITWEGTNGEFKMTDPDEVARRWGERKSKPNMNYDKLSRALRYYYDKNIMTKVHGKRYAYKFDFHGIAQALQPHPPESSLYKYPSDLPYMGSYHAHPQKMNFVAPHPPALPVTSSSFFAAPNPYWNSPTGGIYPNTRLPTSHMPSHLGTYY
# Summary of the method: as §1
# ELF1 = ELF1 (Homo sapiens, UniProt P32519 1-619); details: protein: recombinant; tags: N-terminal GST; dsDNA, one strand shown
# Sequence of ELF1 (P32519 whole entry): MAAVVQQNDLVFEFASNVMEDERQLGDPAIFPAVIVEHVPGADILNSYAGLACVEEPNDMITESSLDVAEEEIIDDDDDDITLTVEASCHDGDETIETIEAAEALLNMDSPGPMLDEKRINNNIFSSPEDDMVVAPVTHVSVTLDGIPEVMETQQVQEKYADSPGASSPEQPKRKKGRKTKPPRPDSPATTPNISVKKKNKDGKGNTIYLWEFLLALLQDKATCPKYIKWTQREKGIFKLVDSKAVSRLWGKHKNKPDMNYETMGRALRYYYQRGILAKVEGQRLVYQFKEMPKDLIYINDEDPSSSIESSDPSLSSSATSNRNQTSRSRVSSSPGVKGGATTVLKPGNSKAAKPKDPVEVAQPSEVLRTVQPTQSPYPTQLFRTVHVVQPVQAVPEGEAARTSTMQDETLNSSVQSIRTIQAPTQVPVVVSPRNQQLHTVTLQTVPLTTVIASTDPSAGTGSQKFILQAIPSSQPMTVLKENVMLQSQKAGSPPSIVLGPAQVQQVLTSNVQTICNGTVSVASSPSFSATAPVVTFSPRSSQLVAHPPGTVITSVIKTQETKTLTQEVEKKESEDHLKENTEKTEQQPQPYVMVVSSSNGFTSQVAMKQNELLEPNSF
# Summary of the method: as §1
# EHF = target: T5, EHF (Homo sapiens, UniProt Q9NZC4 1-300); details: protein: recombinant; tags: N-terminal GST; dsDNA, one strand shown
# T5 sequence: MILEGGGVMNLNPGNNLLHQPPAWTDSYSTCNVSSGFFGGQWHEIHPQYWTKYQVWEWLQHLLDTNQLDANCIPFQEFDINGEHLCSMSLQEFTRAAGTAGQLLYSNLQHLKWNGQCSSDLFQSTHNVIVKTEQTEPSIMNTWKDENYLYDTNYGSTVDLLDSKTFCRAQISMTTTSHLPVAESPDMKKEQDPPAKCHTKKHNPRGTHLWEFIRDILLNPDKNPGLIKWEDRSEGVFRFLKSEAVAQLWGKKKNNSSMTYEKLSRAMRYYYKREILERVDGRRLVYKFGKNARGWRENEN
# Summary of the method: as §1
# SPI1 = SPI1 (Homo sapiens, UniProt P17947 1-270); details: protein: recombinant; tags: N-terminal GST; dsDNA, one strand shown
# Summary of the method: as §1
# SPIB = SPIB (Homo sapiens, UniProt Q01892 1-262); details: protein: recombinant; tags: N-terminal GST; dsDNA, one strand shown
# Sequence of SPIB (Q01892 whole entry): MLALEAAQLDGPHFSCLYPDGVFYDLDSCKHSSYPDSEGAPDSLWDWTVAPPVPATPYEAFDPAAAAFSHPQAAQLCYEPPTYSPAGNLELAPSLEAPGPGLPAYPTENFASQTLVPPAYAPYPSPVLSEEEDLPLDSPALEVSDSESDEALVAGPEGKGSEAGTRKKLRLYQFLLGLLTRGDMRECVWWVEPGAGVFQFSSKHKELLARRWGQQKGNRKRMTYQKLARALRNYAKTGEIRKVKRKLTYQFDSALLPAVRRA
# Summary of the method: as §1
# ELK3 = target: T6, ELK3 (Homo sapiens, UniProt P41970 1-407); details: protein: recombinant; tags: N-terminal GST; dsDNA, one strand shown
# T6 sequence: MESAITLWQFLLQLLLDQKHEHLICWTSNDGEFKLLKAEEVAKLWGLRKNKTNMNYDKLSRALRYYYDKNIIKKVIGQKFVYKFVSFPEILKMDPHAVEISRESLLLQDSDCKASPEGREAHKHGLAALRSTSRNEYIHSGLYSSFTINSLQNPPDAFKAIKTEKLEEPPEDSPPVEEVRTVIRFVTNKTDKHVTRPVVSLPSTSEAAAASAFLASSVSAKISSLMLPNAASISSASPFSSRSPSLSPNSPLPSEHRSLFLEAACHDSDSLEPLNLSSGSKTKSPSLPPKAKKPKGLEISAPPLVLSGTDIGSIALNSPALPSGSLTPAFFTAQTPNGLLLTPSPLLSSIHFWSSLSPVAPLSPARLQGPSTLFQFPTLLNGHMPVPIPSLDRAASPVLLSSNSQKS
# Summary of the method: as §1
# FEV = target: T7, FEV (Homo sapiens, UniProt Q99581 1-238); details: protein: recombinant; tags: N-terminal GST; dsDNA, one strand shown
# T7 sequence: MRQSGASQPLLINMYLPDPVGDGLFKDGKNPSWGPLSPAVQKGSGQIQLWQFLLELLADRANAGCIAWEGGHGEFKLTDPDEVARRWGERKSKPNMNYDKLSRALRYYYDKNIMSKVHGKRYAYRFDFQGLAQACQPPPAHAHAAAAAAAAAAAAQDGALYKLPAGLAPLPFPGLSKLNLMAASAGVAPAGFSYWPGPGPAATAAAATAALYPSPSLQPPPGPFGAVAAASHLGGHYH
# Summary of the method: as §1
# ETV5 = ETV5 (Homo sapiens, UniProt P41161 1-510); details: protein: recombinant; tags: N-terminal GST; dsDNA, one strand shown
# Sequence of ETV5 (P41161 whole entry): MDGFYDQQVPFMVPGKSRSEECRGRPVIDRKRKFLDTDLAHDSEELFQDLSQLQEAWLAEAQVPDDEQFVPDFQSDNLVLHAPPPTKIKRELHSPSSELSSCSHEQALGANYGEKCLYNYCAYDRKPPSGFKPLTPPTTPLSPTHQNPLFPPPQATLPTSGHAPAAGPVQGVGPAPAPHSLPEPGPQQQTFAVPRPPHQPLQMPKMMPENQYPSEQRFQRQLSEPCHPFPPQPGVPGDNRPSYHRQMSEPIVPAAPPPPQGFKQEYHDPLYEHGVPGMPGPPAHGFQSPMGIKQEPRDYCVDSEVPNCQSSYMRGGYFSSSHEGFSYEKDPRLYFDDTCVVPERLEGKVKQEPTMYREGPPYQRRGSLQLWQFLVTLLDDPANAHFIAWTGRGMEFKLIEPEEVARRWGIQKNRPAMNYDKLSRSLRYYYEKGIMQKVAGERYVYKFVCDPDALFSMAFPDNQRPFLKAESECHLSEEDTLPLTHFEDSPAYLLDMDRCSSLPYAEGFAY
# Summary of the method: as §1
# HSF1 = HSF1 (Homo sapiens, UniProt Q00613 1-529); details: protein: recombinant; tags: N-terminal GST; chain copies: 3; dsDNA, one strand shown
# Sequence of HSF1 (Q00613 whole entry): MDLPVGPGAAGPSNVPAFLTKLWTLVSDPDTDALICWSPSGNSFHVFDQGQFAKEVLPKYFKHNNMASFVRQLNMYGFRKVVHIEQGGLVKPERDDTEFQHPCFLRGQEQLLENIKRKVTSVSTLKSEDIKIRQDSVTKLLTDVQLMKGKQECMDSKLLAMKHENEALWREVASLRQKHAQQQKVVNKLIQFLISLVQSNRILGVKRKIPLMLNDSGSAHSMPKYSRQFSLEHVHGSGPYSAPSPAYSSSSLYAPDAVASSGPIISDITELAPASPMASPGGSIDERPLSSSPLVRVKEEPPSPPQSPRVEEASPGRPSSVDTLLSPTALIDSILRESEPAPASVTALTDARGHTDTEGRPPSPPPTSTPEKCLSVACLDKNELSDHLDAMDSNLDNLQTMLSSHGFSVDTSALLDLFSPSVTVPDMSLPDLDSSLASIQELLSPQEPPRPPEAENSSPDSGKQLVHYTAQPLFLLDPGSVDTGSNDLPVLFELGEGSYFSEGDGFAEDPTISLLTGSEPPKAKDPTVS
# Summary of the method: as §1
# SPIC = target: T8, SPIC (Homo sapiens, UniProt Q8N5J4 1-248); details: protein: recombinant; tags: N-terminal GST; dsDNA, one strand shown
# T8 sequence: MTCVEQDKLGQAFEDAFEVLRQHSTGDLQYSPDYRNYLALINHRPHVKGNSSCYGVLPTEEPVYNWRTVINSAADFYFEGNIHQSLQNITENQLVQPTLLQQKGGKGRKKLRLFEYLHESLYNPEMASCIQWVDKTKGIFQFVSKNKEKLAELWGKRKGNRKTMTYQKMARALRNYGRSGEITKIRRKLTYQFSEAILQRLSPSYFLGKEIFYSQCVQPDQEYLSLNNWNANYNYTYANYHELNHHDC
# Summary of the method: as §1
# ELF4 = ELF4 (Homo sapiens, UniProt Q99607 1-663); details: protein: recombinant; tags: N-terminal GST; dsDNA, one strand shown
# Sequence of ELF4 (Q99607 whole entry): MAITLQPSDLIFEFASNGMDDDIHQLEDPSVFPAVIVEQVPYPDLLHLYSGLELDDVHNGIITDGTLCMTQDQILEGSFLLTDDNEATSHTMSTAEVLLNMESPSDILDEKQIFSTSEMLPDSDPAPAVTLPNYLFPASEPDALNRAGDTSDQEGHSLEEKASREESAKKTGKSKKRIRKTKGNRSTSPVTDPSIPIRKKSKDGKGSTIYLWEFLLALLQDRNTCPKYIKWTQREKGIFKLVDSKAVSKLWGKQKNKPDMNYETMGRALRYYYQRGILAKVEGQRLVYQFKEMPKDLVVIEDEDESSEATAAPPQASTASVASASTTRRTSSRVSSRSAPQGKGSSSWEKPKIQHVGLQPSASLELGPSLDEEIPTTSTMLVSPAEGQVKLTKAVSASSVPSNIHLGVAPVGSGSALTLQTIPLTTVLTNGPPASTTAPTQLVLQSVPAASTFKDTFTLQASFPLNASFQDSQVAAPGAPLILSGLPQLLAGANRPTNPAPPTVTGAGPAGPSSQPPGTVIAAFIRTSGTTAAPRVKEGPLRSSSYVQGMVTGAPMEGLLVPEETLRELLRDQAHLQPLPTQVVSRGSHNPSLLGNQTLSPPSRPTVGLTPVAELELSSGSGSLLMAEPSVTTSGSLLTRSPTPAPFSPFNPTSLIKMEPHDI
# Summary of the method: as §1
# ELK4 = target: T9, ELK4 (Homo sapiens, UniProt P28324-2 1-405); details: protein: recombinant; tags: N-terminal GST; dsDNA, one strand shown
# T9 sequence: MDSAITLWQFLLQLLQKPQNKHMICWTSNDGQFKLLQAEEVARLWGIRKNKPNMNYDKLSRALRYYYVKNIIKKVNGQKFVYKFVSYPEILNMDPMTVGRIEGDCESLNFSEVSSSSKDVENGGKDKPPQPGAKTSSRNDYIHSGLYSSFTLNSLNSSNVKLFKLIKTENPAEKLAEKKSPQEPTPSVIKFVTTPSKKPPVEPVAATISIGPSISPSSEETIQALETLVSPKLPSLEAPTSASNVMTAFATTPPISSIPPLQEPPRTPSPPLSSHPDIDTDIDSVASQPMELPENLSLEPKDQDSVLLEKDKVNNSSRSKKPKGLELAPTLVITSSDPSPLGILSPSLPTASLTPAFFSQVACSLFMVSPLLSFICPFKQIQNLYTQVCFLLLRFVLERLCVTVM
# Summary of the method: as §1
# ETV2 = target: T10, ETV2 (Homo sapiens, UniProt O00321 1-342); details: protein: recombinant; tags: N-terminal GST; dsDNA, one strand shown
# T10 sequence: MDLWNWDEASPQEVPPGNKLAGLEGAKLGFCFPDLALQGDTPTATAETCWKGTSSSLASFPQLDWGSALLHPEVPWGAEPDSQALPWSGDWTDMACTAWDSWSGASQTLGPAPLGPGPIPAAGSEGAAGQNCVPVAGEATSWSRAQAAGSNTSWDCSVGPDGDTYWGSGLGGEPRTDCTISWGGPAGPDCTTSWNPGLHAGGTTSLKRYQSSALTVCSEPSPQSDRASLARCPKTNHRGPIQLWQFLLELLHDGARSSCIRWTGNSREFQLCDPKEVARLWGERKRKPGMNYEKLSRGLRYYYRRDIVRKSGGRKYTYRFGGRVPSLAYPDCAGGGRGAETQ
# Summary of the method: as §1
# ELF3 = target: T11, ELF3 (Homo sapiens, UniProt P78545 1-371); details: protein: recombinant; tags: N-terminal GST; dsDNA, one strand shown
# T11 sequence: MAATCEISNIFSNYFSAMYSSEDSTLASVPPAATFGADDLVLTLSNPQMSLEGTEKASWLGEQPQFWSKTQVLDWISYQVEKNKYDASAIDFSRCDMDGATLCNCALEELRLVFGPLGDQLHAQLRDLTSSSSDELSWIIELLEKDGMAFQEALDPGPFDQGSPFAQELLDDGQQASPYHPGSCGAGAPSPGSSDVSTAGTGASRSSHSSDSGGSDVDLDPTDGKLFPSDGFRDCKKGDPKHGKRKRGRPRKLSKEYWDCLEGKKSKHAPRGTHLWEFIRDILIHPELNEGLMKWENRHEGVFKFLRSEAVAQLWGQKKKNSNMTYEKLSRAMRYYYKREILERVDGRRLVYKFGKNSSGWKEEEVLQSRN
# Summary of the method: as §1
# CRX = CRX (Homo sapiens, UniProt O43186 1-299); details: protein: recombinant; tags: N-terminal GST; dsDNA, one strand shown
# Sequence of CRX (O43186 whole entry): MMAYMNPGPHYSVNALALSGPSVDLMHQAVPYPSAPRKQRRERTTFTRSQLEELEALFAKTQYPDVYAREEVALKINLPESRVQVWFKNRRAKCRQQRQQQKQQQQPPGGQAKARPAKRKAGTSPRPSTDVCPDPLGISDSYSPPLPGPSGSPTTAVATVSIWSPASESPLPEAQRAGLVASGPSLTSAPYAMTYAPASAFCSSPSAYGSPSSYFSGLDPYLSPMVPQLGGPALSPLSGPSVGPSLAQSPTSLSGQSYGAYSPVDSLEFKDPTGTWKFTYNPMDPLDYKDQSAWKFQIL
# Summary of the method: as §1
# ETV1 = ETV1 (Homo sapiens, UniProt P50549 1-477); details: protein: recombinant; tags: N-terminal GST; dsDNA, one strand shown
# Sequence of ETV1 (P50549 whole entry): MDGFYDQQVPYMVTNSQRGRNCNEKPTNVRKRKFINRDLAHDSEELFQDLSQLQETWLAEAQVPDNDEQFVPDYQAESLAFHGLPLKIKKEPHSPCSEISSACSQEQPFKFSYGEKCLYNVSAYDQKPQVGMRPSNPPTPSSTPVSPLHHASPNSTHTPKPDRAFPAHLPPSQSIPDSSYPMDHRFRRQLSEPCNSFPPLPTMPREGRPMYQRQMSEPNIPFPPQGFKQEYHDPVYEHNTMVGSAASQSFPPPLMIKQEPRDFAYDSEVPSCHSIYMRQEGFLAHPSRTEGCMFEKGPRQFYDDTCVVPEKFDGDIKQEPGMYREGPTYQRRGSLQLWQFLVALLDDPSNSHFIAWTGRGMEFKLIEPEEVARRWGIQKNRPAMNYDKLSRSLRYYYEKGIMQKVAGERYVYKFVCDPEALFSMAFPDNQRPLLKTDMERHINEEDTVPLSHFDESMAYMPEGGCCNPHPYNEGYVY
# Summary of the method: as §1
sequence,measurement,setting,value
AAGCCT,binding signal,FLI1,"1.21 fold enrichment (6-mer frequency, TF over GST control)"
same,binding signal,ELK1,"1.22 fold enrichment (6-mer frequency, TF over GST control)"
same,binding signal,GABPA,"1.24 fold enrichment (6-mer frequency, TF over GST control)"
same,binding signal,ERG,"1.21 fold enrichment (6-mer frequency, TF over GST control)"
same,binding signal,ELF1,"1.25 fold enrichment (6-mer frequency, TF over GST control)"
same,binding signal,EHF,"1.16 fold enrichment (6-mer frequency, TF over GST control)"
same,binding signal,SPI1,"1.14 fold enrichment (6-mer frequency, TF over GST control)"
same,binding signal,SPIB,"1.22 fold enrichment (6-mer frequency, TF over GST control)"
same,binding signal,ELK3,"1.25 fold enrichment (6-mer frequency, TF over GST control)"
same,binding signal,FEV,"1.2 fold enrichment (6-mer frequency, TF over GST control)"
same,binding signal,ETV5,"1.21 fold enrichment (6-mer frequency, TF over GST control)"
same,binding signal,HSF1,"1.5 fold enrichment (6-mer frequency, TF over GST control)"
same,binding signal,SPIC,"1.26 fold enrichment (6-mer frequency, TF over GST control)"
same,binding signal,ELF4,"1.24 fold enrichment (6-mer frequency, TF over GST control)"
same,binding signal,ELK4,"1.14 fold enrichment (6-mer frequency, TF over GST control)"
same,binding signal,ETV2,"1.19 fold enrichment (6-mer frequency, TF over GST control)"
same,binding signal,ELF3,"1.18 fold enrichment (6-mer frequency, TF over GST control)"
same,binding signal,CRX,"1.97 fold enrichment (6-mer frequency, TF over GST control)"
same,binding signal,ETV1,"1.18 fold enrichment (6-mer frequency, TF over GST control)"
